Results published in PubChem BioAssay.
Activity calls are given as the source filed them. Unless noted, no rule for the calls is given here.

Columns and labels:
[1] = liver-stage malaria parasite load reduction – cell-based, known kinase inhibitor set, luminescence, hepatoma host viability (AID 624392); conditions: Plasmodium liver stage in hepatoma cells, luciferase luminescence, concentration not given here; liver cell % of control: measured here: host liver cell viability; parasite % of control: stronger effect = lower value;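 also: infected cells incubated roughly two days before readout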
[2] = altered dexamethasone sensitivity, NF-kB reporter, cell-based, luciferase, IL-1B stimulus (AID 624486); conditions: IL-1B + dexamethasone, luminescence; percent of negative control (+Dex): actives lie on both sides, concentration not given here; z-score: measured here: IL-1B alone, no Dex;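 as to percent of negative control (+Dex): 100% = mean signal of vehicle control wells on the plate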
[3] = C. elegans survival during P. aeruginosa infection – whole organism (AID 651566);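 also: tested at 14 µM; sign flipped so higher z means a lower ratio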; conditions: C. elegans killed by P. aeruginosa, survival ratio
[4] = pro-inflammatory signaling induction in mouse macrophages – cell-based, murine, luminescence (AID 652131); conditions: murine macrophage pro-inflammatory reporter, stronger effect = higher value
[5] = molecular target: Cellular tumor antigen p53 (Homo sapiens) (UniProt P04637); assay: GFP-p53 level modulators in HPV16+ cells – imaging, known kinase inhibitor set, EGFP/DsRed ratio (AID 1053116); conditions: GFP-p53 stability, stronger effect = higher value; EGFP object count: measured here: GFP-p53 positive objects count;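 also: cells exposed to compounds for 24 h at 37 °C before reading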
[6] = inducers of IRF3 signaling, differentiated THP-1 – cell-based, PMA-stimulated THP-1, luminescence (AID 1053176); conditions: PMA-differentiated THP-1, IRF3 reporter luminescence; stronger effect = higher value
[7] = MELAS cybrid and Rieske KO viability enhancers – cell-based, MELAS cybrids, Rieske KO mouse fibroblasts, CellTiter-Glo, primary screen (AID 1508586;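 active = mean z-score across replicates of 1.96 or higher in either the MELAS or the Rieske mutant cell line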;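 also: z relative to plate mean and SD of compound and empty wells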); conditions: low glucose
[8] = MELAS cybrid survival, CellTiter-Glo 48 h, stronger effect = higher value
[9] = Rieske KO mouse fibroblast survival, CellTiter-Glo 72 h

Sequence of Cellular tumor antigen p53 (Homo sapiens) (P04637 whole entry, looked up): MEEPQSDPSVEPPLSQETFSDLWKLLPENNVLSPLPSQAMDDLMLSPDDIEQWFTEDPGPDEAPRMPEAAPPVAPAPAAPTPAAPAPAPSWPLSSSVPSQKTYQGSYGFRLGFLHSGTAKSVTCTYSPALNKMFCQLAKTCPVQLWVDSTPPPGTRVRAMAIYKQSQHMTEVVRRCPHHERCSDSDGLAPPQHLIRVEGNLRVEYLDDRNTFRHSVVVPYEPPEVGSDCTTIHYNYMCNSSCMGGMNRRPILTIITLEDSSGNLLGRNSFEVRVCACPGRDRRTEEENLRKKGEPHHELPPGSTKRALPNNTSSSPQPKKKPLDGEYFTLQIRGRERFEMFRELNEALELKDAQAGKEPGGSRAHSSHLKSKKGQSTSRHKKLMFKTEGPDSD

Structure (SMILES) | liver cell % of control [1] [%] | parasite % of control [1] | percent of negative control (+Dex) [2] | z-score [2] | z-score [3] | z-score [4] | EGFP object count [5] | EGFP/DsRed ratio [5] | fraction signal [6] | z-score [7, 8] | z-score [7, 9]
Cc1nn(C)c2cc(N(C)c3ccnc(Nc4cccc(S(N)(=O)=O)c4)n3)ccc12 | 71.5 | 67% (inactive) | 82% (inactive) | 0.54 | 0.53 (inactive) | 3.14 (inactive) | 2 | 0.0899 (inactive) | -0.0065 (inactive) | -0.638 (inactive) | 0.0293
COc1cccc(-n2ncc3c(N/N=C/c4ccc(C(=O)NCCN(C)C)cc4)ncnc32)c1 | 77.1 | 68.4% (inactive) | 104% (inactive) | 0.67 | -0.295 (inactive) | 0.961 (inactive) | 7 | 0.117 (inactive) | -0.0045 (inactive) | -0.557 (inactive) | 0.745
COc1ccc(-c2nn3ncccc3c2-c2ccnc(Nc3cccc(C(F)(F)F)c3)n2)cc1 | 92.5 | 122% (inactive) | 90.5% (inactive) | 0.64 | 0.3 (inactive) | 0.045 (inactive) | 4.5 | 0.0918 (inactive) | 0.002 (inactive) | 1.24 (inactive) | -0.239
Nc1nonc1-c1nc2cnccc2n1C1CCCCC1 | 69 | 61.4% (inactive) | 29.5% (active) | -7.08 | -0.155 (inactive) | -0.857 (inactive) | 3.5 | 0.0658 (inactive) | -0.002 (inactive) | -0.132 (inactive) | -0.207
O=C1NC(=Nc2ccccc2)SC1=Cc1ccc2ncccc2c1 | 124 | 68.1% (inactive) | 98% (inactive) | 0.04 | – | – | 3 | 0.0469 (inactive) | -0.003 (inactive) | – | –
